Results: the supplement of paper PMC13380429

Columns and labels:
[1] = tested on: Vero E6 infected with SARS-CoV-2; test: morphology score (similarity to uninfected cells); higher = more like uninfected cells; conditions: 24 h
[2] = tested on: Vero E6 infected with SARS-CoV-2; test: SARS-CoV-2 infection rate relative to infected DMSO; higher = more infection, active = 60 or less; conditions: 24 h

| Compound | morphology score [1] | SARS-CoV-2 infection rate [2] |
| --- | --- | --- |
| CC(C)N(CCCCOCC(=O)NS(C)(=O)=O)c1cnc(-c2ccccc2)c(-c2ccccc2)n1 [selexipag] (10 µM) | -0.0772 | 116% (inactive) |
| O=P(O)(O)C(O)(Cn1ccnc1)P(=O)(O)O [zoledronic-acid] (10 µM) | 0.0372 | 116% (inactive) |
| CCCN(C/C=C/I)[C@H]1CCc2ccc(O)cc2C1 [7-hydroxy-PIPAT] (10 µM) | -0.0984 | 118% (inactive) |
| CNCc1ccc(-c2[nH]c3cc(F)cc4c3c2CCNC4=O)cc1 [rucaparib] (10 µM) | 0.234 | 83% (inactive) |
| CC(C)c1ccc(NC(=O)Cn2cnc3c2c(=O)n(C)c(=O)n3C)cc1 (10 µM) | 0.0452 | 109% (inactive) |
| O=C(Nc1ccccc1)N[C@H]1C[C@H](C(=O)O)Nc2cc(Cl)cc(Cl)c21 (10 µM) | -0.146 | 106% (inactive) |
| Cc1ccc(C(=O)Cn2c3c(sc2=N)CCCC3)cc1 [pifithrin-alpha] (10 µM) | -0.224 | 108% (inactive) |
| FC(F)(F)c1cccc(C2=CCN(CCc3ccc4ccccc4c3)CC2)c1 [xaliproden] (10 µM) | -0.0559 | 108% (inactive) |
| NS(=O)(=O)Cc1noc2ccccc12 [zonisamide] (10 µM) | 0.165 | 95.5% (inactive) |
| CCOP(=S)(OCC)Oc1nc(Cl)c(Cl)cc1Cl [chlorpyrifos] (10 µM) | -0.24 | 112% (inactive) |
| NC1=NCC2c3ccccc3Cc3ccccc3N12 (stereo not drawn) [epinastine] (10 µM) | 0.0427 | 114% (inactive) |
| CC[N+]1(C)CCCC(OC(=O)C(O)(c2ccccc2)c2ccccc2)C1 (stereo not drawn) [pipenzolate] (10 µM) | 0.153 | 98% (inactive) |
| COc1ccc2[nH]cc(C3=CCNCC3)c2c1 (10 µM) | 0.191 | 104% (inactive) |
| Nc1cc(N2CCCCC2)nc(N)[n+]1[O-] [minoxidil] (10 µM) | 0.0795 | 104% (inactive) |
| CC(C)n1cnc2c(C(=O)N[C@H]3CN4CCC3CC4)cc(Cl)cc21 (10 µM) | 0.38 | 85% (inactive) |
| O=S(=O)(NCC1CC1)c1ccc(Nc2nccc(N3CCCc4cc(O)ccc43)n2)cc1 [pyrintegrin] (0.833333 µM) | 0.71 | 60.5% (inactive) |
| NC(=O)CN1CCCC1=O [piracetam] (10 µM) | -0.0282 | 96.5% (inactive) |
| Cc1nc2c(OCc3ccccc3)cccn2c1CC#N (10 µM) | 0.0125 | 110% (inactive) |
| CC(=O)N[C@@H](Cc1c[nH]c2ccccc12)C(=O)OCc1cc(C(F)(F)F)cc(C(F)(F)F)c1 (10 µM) | 0.31 | 93% (inactive) |
| COCCN1CCC(C(=O)NO)(S(=O)(=O)c2ccc(Oc3ccc(OC(F)(F)F)cc3)cc2)CC1 (10 µM) | 0.0474 | 110% (inactive) |
| Nc1ncnc2c1ncn2[C@@H]1O[C@H](COP(=O)(O)O)[C@@H](O)[C@H]1O [adenosine-phosphate] (10 µM) | -0.114 | 113% (inactive) |
| COC[C@@H](NC(C)=O)C(=O)NCc1ccccc1 [Lacosamide] (10 µM) | -0.1 | 103% (inactive) |

| Compound | morphology score [1] | SARS-CoV-2 infection rate [2] |
| --- | --- | --- |
| O=C(O)C1=C(CSc2nnnn2CS(=O)(=O)O)CS[C@@H]2[C@H](NC(=O)[C@H](O)c3ccccc3)C(=O)N12 [Cefonicid (sodium)] (10 µM) | -0.0671 | 112% (inactive) |
| CCOc1ccc(-c2nc(-c3cccc4c3CCC4NCCO)no2)cc1OCC (stereo not drawn) (10 µM) | 0.847 | 12% (active) |
| CSc1ccc(C(=O)N[C@@H]2CCCC[C@@H]2NC(=O)CNC(=O)c2cc(C(F)(F)F)ccc2NC(=O)NC(C)C)cc1 (10 µM) | 0.07 | 93.5% (inactive) |
| CC(C)(C)c1cc(C(C)(C)C)c2c(c1)C(O)(C(F)(F)F)C(=O)O2 (racemic) (10 µM) | 0.239 | 95.5% (inactive) |
| O=[N+]([O-])c1nccn1CC(O)CN1CCCCC1 (stereo not drawn) [pimonidazole] (10 µM) | 0.0622 | 108% (inactive) |
| CC(C)(C)n1nc(-c2cccc3ccccc23)c2c(N)ncnc21 [1-naphthyl-PP1] (0.833333 µM) | 0.129 | 96.5% (inactive) |
| COc1ccc(/C=C/C(=O)Nc2ccccc2C(=O)O)cc1OC [tranilast] (10 µM) | 0.0917 | 108% (inactive) |
| CCC1(C)CC(=O)NC1=O (stereo not drawn) [ethosuximide] (10 µM) | 0.0477 | 104% (inactive) |
| CC(C)(C)NCC(O)c1cc(Cl)c(N)c(Cl)c1 (stereo not drawn) [clenbuterol] (10 µM) | -0.0972 | 110% (inactive) |
| COc1cc2c(cc1F)C(c1ccccc1Cl)=Nc1c(n[nH]c1C)N2 (10 µM) | -0.191 | 104% (inactive) |
| COc1ccc(-n2nc(C(F)(F)F)cc2-c2ccc(Cl)cc2)cc1 (0.833333 µM) | -0.0472 | 101% (inactive) |
| Cc1cccc(/C=N/Nc2cc(N3CCOCC3)n3nc(-c4ccncc4)cc3n2)c1 (10 µM) | 0.261 | 50.5% (active) |
| COc1ccc2[nH]c([S+]([O-])Cc3ncc(C)c(OC)c3C)nc2c1 (stereo not drawn) [omeprazole] (10 µM) | 0.0924 | 104% (inactive) |
| N#Cc1ccc(-c2csc(NN=C3CCCC3)n2)cc1 [remodelin] (10 µM) | 0.0343 | 100% (inactive) |
| Cc1ccnc2c1NC(=O)c1cccnc1N2C1CC1 [nevirapine] (10 µM) | 0.173 | 104% (inactive) |
| c1ccc(Cn2c(N3CCNCC3)nc3ccccc32)cc1 [lerisetron] (10 µM) | 0.0474 | 100% (inactive) |
| CCc1cc(C(N)=S)ccn1 [ethionamide] (10 µM) | 0.155 | 102% (inactive) |
| CC(=O)N[C@@H](CCC(N)=O)C(=O)O [aceglutamide] (10 µM) | -0.137 | 105% (inactive) |
| COc1cc2ncn(-c3cc(OCc4ccccc4C(F)(F)F)c(C(N)=O)s3)c2cc1OC (10 µM) | -0.0651 | 106% (inactive) |
| O=C(NOCC(O)CO)c1cc(Br)c(F)c(F)c1Nc1ccc(I)cc1F (stereo not drawn) (0.833333 µM) | -0.0489 | 112% (inactive) |
| Cc1c(-c2ccccc2)oc2c(C(=O)OCCN3CCCCC3)cccc2c1=O [flavoxate] (10 µM) | 0.4 | 88% (inactive) |
| CO[C@H]1C[C@H](O[C@@H]2/C(C)=C/C[C@@H]3C[C@@H](C[C@]4(CC[C@H](C)[C@@H](C5CCCCC5)O4)O3)OC(=O)[C@@H]3C=C(C)/C(=N/O)[C@H]4OC/C(=C\C=C\[C@@H]2C)[C@]43O)O[C@@H](C)[C@@H]1O [selamectin] (10 µM) | 0.602 | 71% (inactive) |

| Compound | morphology score [1] | SARS-CoV-2 infection rate [2] |
| --- | --- | --- |
| CC(=O)OCC1=C(C(=O)O)N2C(=O)[C@@H](N)[C@H]2SC1 [7-aminocephalosporanic-acid] (10 µM) | -0.0363 | 104% (inactive) |
| COc1ccc(C(=O)c2c(C)n(CCN3CCOCC3)c3cc(I)ccc23)cc1 (10 µM) | 0.116 | 102% (inactive) |
| OCCN1CCN(CCCN2c3ccccc3Sc3ccc(C(F)(F)F)cc32)CC1 [fluphenazine] (0.833333 µM) | -0.174 | 116% (inactive) |
| C[C@@H](c1ccc2nccn2c1)n1nnc2ncc(-c3cnn(C)c3)nc21 [savolitinib] (10 µM) | -0.18 | 104% (inactive) |
| OCCCNc1cc(-c2ccnc(Nc3cccc(Cl)c3)n2)ccn1 (10 µM) | -0.158 | 98% (inactive) |
| CNS(=O)(=O)CCc1ccc2[nH]cc(C3CCN(C)CC3)c2c1 [naratriptan] (10 µM) | 0.0727 | 104% (inactive) |
| O=c1c2ccccc2oc2ccccc12 [xanthone] (10 µM) | 0.219 | 104% (inactive) |
| Nc1nc(Cl)nc2c1ncn2[C@@H]1O[C@H](CO)[C@@H](O)[C@@H]1F [clofarabine] (0.833333 µM) | 0.11 | 94.5% (inactive) |
| CN1CCC(COc2cnc(-c3cccc(Cn4nc(-c5cccc(C#N)c5)ccc4=O)c3)nc2)CC1 (10 µM) | 0.207 | 100% (inactive) |
| COc1ccc(/C=C\c2cc(OC)c(OC)c(OC)c2)cc1O [combretastatin-A-4] (10 µM) | 0.000765 | 98.5% (inactive) |
| CC(C)[C@](O)(c1ccc2cc(OC(F)F)c(OC(F)F)cc2c1)c1c[nH]nn1 (10 µM) | 0.165 | 102% (inactive) |
| Cc1nc2n(c(=O)c1CCN1CCC(c3noc4cc(F)ccc34)CC1)CCCC2O (stereo not drawn) [paliperidone] (10 µM) | 0.08 | 108% (inactive) |
| CN(C)CCOC1=Cc2ccccc2Sc2ccc(Cl)cc21 [zotepine] (0.833333 µM) | 0.061 | 106% (inactive) |
| CC1(N2CCC(n3c([C@@H]4CCCNC4)nc4ccccc43)CC2)CCCCCCC1 (10 µM) | 0.62 | 22% (active) |
| C[C@@H]1CC[C@H]2[C@@H](C)C(=O)O[C@@H]3O[C@@]4(C)CC[C@@H]1[C@]32OO4 [artemisinin] (10 µM) | -0.0301 | 106% (inactive) |
| CC(C)(C)Sc1c(CC(C)(C)C(=O)O)n(Cc2ccc(Cl)cc2)c2ccc(OCc3ccc4ccccc4n3)cc12 [quiflapon] (10 µM) | -0.04 | 106% (inactive) |
| CCCCCCCCCCCCCCCC(=O)OC(C)C [isopropyl-palmitate] (10 µM) | 0.286 | 77% (inactive) |
| Cn1c(COc2ccc(CC3SC(=O)NC3=O)cc2)nc2ccccc2c1=O (stereo not drawn) [balaglitazone] (10 µM) | -0.114 | 111% (inactive) |
| CSc1ccc2c(c1)[C@H](N1CCN(C)CC1)Cc1ccccc1S2 (racemic) [metitepine] (0.833333 µM) | -0.0536 | 112% (inactive) |
| CN[C@H](C(=O)N[C@H](C(=O)N(C)[C@H](/C=C(\C)C(=O)O)C(C)C)C(C)(C)C)C(C)(C)c1ccccc1 [taltobulin] (10 µM) | -0.171 | 98% (inactive) |
